# Data from PubChem BioAssay.
# The source made the active and inactive calls. Unless noted, the rule behind the calls is not given here.
# What was measured:
# [1] = compound effects on lung adenocarcinoma cell viability – A549, calcein-AM fluorescence, 48 h, basal, profiling panel (AID 1162); conditions: higher = more signal; note: test concentration not given here
# [2] = compound effects on differentiated 3T3-L1 adipocyte viability – cell-based, 3T3-L1 adipocytes, calcein-AM fluorescence, 48 h, basal, profiling panel (AID 1163); conditions: 3T3-L1 adipocytes viability, higher = more signal; note: test concentration not given here
# [3] = compound effects on hepatocellular carcinoma cell viability – HepG2, calcein-AM fluorescence, 48 h, basal, profiling panel (AID 1164); conditions: higher = more signal; note: test concentration not given here
# [4] = compound effects on multiple myeloma cell viability – MM1S, calcein-AM fluorescence, 48 h, basal, profiling panel (AID 1165); conditions: higher = more signal; note: test concentration not given here
# [5] = calcein-AM signal in unstimulated myeloma cells – cell-based, calcein-AM fluorescence, 48 h, PK04 Diversity Set, profiling panel (AID 1166); conditions: RPMI8226 myeloma viability, higher = more signal;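 note: cells grown under basal conditions without added stimulus; test concentration not given here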
# [6] = JC-1 mitochondrial signal, unstimulated HepG2 cells – cell-based, JC-1 fluorescence, 24 h, 100 nL compound, profiling panel (AID 1167); conditions: HepG2 mitochondrial potential, higher = more signal; note: test concentration not given here
# [7] = JC-1 mitochondrial signal, unstimulated adipocytes – cell-based, JC-1 fluorescence, 3T3-L1 adipocytes, 24 h, 100 nL compound, profiling panel (AID 1168); conditions: JC-1 mitochondrial fluorescence, higher = more signal, called active from +8 up or from −8 down; note: test concentration not given here
# [8] = JC-1 mitochondrial signal, unstimulated myeloma cells – cell-based, JC-1 fluorescence, RPMI8226, 24 h, 100 nL compound, profiling panel (AID 1169); conditions: JC-1 mitochondrial potential fluorescence, higher = more signal; note: test concentration not given here
# [9] = JC-1 mitochondrial signal, unstimulated MM1S myeloma – cell-based, JC-1 fluorescence, 24 h, 100 nL compound, profiling panel (AID 1170); conditions: MM1S mitochondrial potential, higher = more signal; note: test concentration not given here
# [10] = resazurin metabolic signal in A549 cells – cell-based, resazurin fluorescence, 24 h, PK04 Diversity Set, profiling panel (AID 1171); conditions: A549 viability, higher = more signal, called active from +8 up or from −8 down; note: test concentration not given here
# [11] = resazurin metabolic signal in HepG2 cells – cell-based, resazurin fluorescence, 24 h, PK04 Diversity Set, profiling panel (AID 1172); conditions: HepG2 viability, higher = more signal; note: test concentration not given here
# [12] = budding yeast growth changes without added modifier – OD600, strain BY4716, 24 h, basal condition, primary screen (AID 1173); conditions: S. cerevisiae BY4716 growth, OD600, 24 h; higher = more signal, called active from +8 up or from −8 down
# [13] = viability profiling in MM1S myeloma cells – cell-based, resazurin fluorescence, basal, 24 h, PK04 Diversity Set, profiling panel (AID 1174); conditions: higher = more signal, called active from +8 up or from −8 down; note: test concentration not given here
# [14] = molecular target: Dihydroorotate dehydrogenase (quinone), mitochondrial (Plasmodium falciparum (isolate 3D7)) (UniProt Q08210); assay: inhibition of P. falciparum DHODH – biochemical, C-terminal His tag, absorbance 600 nm, primary screen (AID 1175); conditions: PfDHODH enzyme, DCIP absorbance 600 nm; higher = more signal, called active from +8 up or from −8 down;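 note: recombinant parasite enzyme with a five histidine tag at its C terminus; test concentration not given here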
# Chain of Dihydroorotate dehydrogenase (quinone), mitochondrial (Plasmodium falciparum (isolate 3D7)) (Q08210 whole entry, looked up): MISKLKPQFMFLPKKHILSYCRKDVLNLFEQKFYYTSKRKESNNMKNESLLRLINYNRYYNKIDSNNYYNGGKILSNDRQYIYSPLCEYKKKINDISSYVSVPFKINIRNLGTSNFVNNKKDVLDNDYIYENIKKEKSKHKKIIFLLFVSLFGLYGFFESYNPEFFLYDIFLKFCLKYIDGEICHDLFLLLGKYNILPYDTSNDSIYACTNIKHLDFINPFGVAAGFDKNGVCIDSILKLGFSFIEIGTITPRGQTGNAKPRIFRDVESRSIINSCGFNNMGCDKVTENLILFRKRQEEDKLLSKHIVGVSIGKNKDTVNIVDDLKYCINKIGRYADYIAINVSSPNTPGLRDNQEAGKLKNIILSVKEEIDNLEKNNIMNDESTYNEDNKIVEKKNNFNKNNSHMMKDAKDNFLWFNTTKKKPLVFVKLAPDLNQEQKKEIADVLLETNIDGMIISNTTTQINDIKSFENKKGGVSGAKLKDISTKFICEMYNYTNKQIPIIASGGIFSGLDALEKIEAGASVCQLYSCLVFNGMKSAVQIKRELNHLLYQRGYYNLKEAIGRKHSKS
# [15] = inhibition of PAO1 biofilm formation – strain PAO1, LB-PBS medium, absorbance 600 nm, primary screen (AID 1176); note: test concentration not given here; conditions: P. aeruginosa PAO1 growth/biofilm, A600, 12 h; higher = more signal
# [16] = growth modulation of vineyard yeast isolate – strain RM11-1a, OD600, basal, 24 h, primary screen (AID 1177);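 note: cultures grown under basal conditions with no added stressor; test concentration not given here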; conditions: S. cerevisiae RM11-1a growth, OD600, 24 h; higher = more signal, called active from +8 up or from −8 down
# [17] = growth of efflux-deficient E. coli DRC39 – strain DRC39, OD650, 24 h, E. coli filamentation inducers, primary screen (AID 1178);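 note: growth measured as culture turbidity by optical density at 650 nm; test concentration not given here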; conditions: E. coli DRC39 acrAB, higher = more signal, called active from +8 up or from −8 down
# [18] = growth of efflux-deficient E. coli DRC39 – strain DRC39, OD650, 48 h, E. coli filamentation inducers, primary screen (AID 1179);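 note: screen aims at cell division blockers that make cells filament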; conditions: E. coli DRC39 delta-acrAB growth, higher = more signal, called active from +8 up or from −8 down
# [19] = viability profiling in RPMI8226 myeloma cells – cell-based, resazurin fluorescence, basal, 24 h, PK04 Diversity Set, profiling panel (AID 1180); conditions: higher = more signal;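 note: RPMI8826 multiple myeloma cell line at 5000 cells per well; test concentration not given here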
# [20] = molecular target: E3 ubiquitin-protein ligase XIAP (Homo sapiens) (UniProt P98170); assay: small molecules binding XIAP protein – biophysical, small-molecule microarray, fluorescence 635 nm, primary screen (AID 1181); conditions: higher = more signal;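 note: score merges 667 nm emission and signal to noise over triplicate slides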
# Chain of E3 ubiquitin-protein ligase XIAP (Homo sapiens) (P98170 whole entry, looked up): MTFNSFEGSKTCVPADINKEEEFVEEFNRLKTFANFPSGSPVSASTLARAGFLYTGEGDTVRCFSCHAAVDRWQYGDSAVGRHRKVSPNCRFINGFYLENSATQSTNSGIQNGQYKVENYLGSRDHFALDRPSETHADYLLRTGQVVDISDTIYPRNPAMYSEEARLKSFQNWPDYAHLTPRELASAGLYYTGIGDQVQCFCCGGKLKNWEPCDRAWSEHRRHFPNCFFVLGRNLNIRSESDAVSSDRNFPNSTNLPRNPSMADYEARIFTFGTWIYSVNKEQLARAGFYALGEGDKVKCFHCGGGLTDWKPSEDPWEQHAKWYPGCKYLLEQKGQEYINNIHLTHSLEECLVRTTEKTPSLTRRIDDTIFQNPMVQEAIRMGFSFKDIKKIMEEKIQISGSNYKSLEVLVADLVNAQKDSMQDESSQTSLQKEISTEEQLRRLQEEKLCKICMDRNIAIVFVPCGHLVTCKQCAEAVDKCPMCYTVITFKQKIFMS
Structure (SMILES),z-score [1],z-score [2],z-score [3],z-score [4],z-score [5],z-score [6],z-score [7],z-score [8],z-score [9],z-score [10],z-score [11],z-score [12],z-score [13],composite z-score [14],z-score [15],z-score [16],z-score [17],z-score [18],z-score [19],composite z-score [20]
COc1cc(Cc2cc3c(c(CCc4ccccc4)n2)[Si](C(C)C)(C(C)C)O[C@H]3c2ccccc2)cc(OC)c1OC,-4.59,-0.515,-3.15,-3.14,-3.71,-3.44,0.0754 (inactive),-0.548,-0.663,-1.24 (inactive),-0.877,-17.2 (active),-0.489 (inactive),-0.435 (inactive),0.113 (inactive),-0.234 (inactive),-0.264 (inactive),-0.65 (inactive),-0.163,0.355
O=C1OCC=C[C@H]2OC34C=CCN(Cn5nnc6ccccc65)C(=O)[C@H]3N(CCO)C(=O)[C@@H]4[C@@H]12 (stereo not given in full),0.0757,-0.529,0.344,0.897,0.209,-1.15,0.765 (inactive),-0.462,-0.187,-0.822 (inactive),-0.779,0.818 (inactive),-0.176 (inactive),-0.642 (inactive),-0.332 (inactive),-0.581 (inactive),0.0034 (inactive),-0.0669 (inactive),-0.256,-0.0749
CC(C)[Si]1(C(C)C)OCc2cc(-c3ccc(-c4ccc(Cl)c(Cl)c4)o3)nc(-c3ccc(Oc4ccccc4)cc3)c21,-0.222,-1.06,-0.879,0.0719,-0.605,0.213,-0.966 (inactive),0.17,0.0397,-0.232 (inactive),-0.213,-3.1 (inactive),-0.0996 (inactive),0.936 (inactive),0.574 (inactive),1.95 (inactive),0.223 (inactive),-0.262 (inactive),-0.133,0.114
Cc1ccc(S[C@]2(C(=O)NCc3ccccc3)CC(=O)N(Cc3ccccc3C(F)(F)F)[C@@H]2c2ccc(CO)cc2I)cc1,1.13,0.615,0.024,-2.39,-2.16,-0.741,-0.841 (inactive),-0.491,-0.518,1.15 (inactive),0.213,-5.1 (inactive),-2.36 (inactive),-1.44 (inactive),-0.239 (inactive),-1.54 (inactive),0.506 (inactive),-0.0277 (inactive),-1.28,-0.135
COCCOC(=O)N1C(=O)[C@@]2(c3cc(C#CCC(C(=O)OC)C(=O)OC)ccc31)[C@H](c1ccc(O)cc1)N1[C@H](c3ccccc3)[C@H](c3ccccc3)OC(=O)[C@H]1[C@@H]2C(=O)N1CCc2cc(OC)c(OC)cc2C1,0.393,0.632,0.806,-0.243,-3.34,0.763,-0.291 (inactive),-1.15,0.22,0.742 (inactive),-0.347,-0.672 (inactive),0.222 (inactive),-0.118 (inactive),0.008 (inactive),0.494 (inactive),0.109 (inactive),0.588 (inactive),-0.92,-0.0233
